# ELG1 genotoxic: qHTS screen for small molecules that induce genotoxicity in human embryonic kidney (HEK293T) cells expressing luciferase-tagged ELG1 | HEK293T ELG1-luciferase reporter, luminescence, 16 h | Potency, µM (titrated, usually from 46 µM), inactives show at the top dose activity change, positive = activation, hits mostly activators | 330,000 compounds, 1.3% hits | AID 504466, 2011; note: % of control where 0% means no effect; nearly all actives have a fitted effect of over 60% in size
#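 Step 1: seed 2,000 HEK293T ELG1-luciferase cells per well. Step 2: add compound or DMSO, incubate 16 hr at 37 °C. Step 3: ONE-Glo, 30 min at room temperature, read luminescence.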
# SMN2 splice enh: qHTS Assay for Enhancers of SMN2 Splice Variant Expression; 210,000 compounds, 2.8% hits; AID 1458, 2008; HEK293 SMN2-luciferase splicing reporter, luminescence, 30-36 h; Potency, µM (series often up to 46.1 µM), inactives show at the top dose activity change, positive = activation, usual class: activators; note: % of control where 0% means no effect; nearly all actives have a fitted effect of over 55% in size
#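 qHTS luciferase splicing reporter: luminescence rises when SMN2 exon 7 is included in transfected HEK293 cells. Compound exposure lasted 30-36 h at 37C, with 4.5 mM final sodium butyrate as control, followed by a ONE-Glo read.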
# NPC1 prom act: qHTS Assay for NPC1 Promoter Activators; Huh7 NPC1 promoter luciferase reporter, 24 h; Potency, µM (top dose mostly 9.22 µM), for the others: at the highest dose activation, hits mostly activators; 320,000 compounds, 2.4% hits; AID 485313, 2010; note: % of control where 0% means no effect; nearly all actives have a fitted effect of over 60% in size
#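 Luminescence from an NPC1 promoter-driven luciferase reporter in stably transfected Huh7 cells was measured after 24 h compound treatment at 37 °C, followed by 10 min ambient incubation with luciferase detection reagent.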
# Rab9 prom act: qHTS Assay for Rab9 Promoter Activators; AID 485297, 2010; Huh7 Rab9 promoter-luciferase reporter, luminescence, 24 h; 320,000 compounds, 2.8% hits; Potency, µM (highest dose often 9.22 µM), for inactives: at the highest dose activation, negative = inhibition, most hits filed as activators; note: % of control where 0% means no effect; nearly all actives have a fitted effect of over 60% in size
#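 Huh7 cells stably carrying Rab9 promoter–luciferase reporter, plated 1500 cells/well, compound added after 2 h and incubated 24 h at 37 °C; luciferase luminescence then read after 10 min with detection reagent.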
# FLuc modulator: qHTS profiling assay for firefly luciferase inhibitor/activator using purifed enzyme and Km concentrations of substrates (counterscreen for miR-21 project); Potency, µM (top dose mostly 57.5 µM), without a hit: at the highest dose activity change, negative = inhibition, usual class: inhibitors; 360,000 compounds, 6.9% hits; purified FLuc, Km substrates, luminescence inhibition; Luciferin 4-monooxygenase (Photinus pyralis), P08659;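 note: plate controls were vehicle for no effect and reference inhibitor for full effect; nearly all actives have a fitted effect of over 55% in size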
# Target sequence (P08659 whole entry, looked up): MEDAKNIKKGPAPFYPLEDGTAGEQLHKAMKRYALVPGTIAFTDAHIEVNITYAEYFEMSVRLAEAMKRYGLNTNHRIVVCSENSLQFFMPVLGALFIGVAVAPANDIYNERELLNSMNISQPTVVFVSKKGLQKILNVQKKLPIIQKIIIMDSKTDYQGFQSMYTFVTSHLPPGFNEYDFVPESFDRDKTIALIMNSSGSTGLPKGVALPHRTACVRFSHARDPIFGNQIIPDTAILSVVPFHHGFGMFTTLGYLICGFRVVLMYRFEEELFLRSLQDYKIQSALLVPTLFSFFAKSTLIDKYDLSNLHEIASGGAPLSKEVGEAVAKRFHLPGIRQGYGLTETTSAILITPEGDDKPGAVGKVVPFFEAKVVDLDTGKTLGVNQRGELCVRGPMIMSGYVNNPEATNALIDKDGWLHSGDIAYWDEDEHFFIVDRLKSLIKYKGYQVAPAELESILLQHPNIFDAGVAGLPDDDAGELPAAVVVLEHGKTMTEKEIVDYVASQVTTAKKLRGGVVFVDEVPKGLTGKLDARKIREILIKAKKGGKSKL
#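 Biochemical qHTS of compounds, final roughly 60 µM downward over six points, against 10 nM purified firefly luciferase using Km concentrations of substrates (10 uM D-luciferin, 10 uM ATP) in Tris acetate pH 7.5 buffer; luminescence output.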
# ELG1 DNA repair: qHTS screen for small molecules that inhibit ELG1-dependent DNA repair in human embryonic kidney (HEK293T) cells expressing luciferase-tagged ELG1; HEK293T ELG1-luciferase reporter, luminescence, 16 h; DNA damage induced by 5-fluorouridine; Potency, µM (top dose mostly 46.1 µM), for the others: at the top dose activity change, negative = inhibition, most hits filed as inhibitors; 330,000 compounds, 2.3% hits; AID 504467, 2011; note: % is set by controls: 0 for no effect and ±100 for the full control effect; nearly all actives have a fitted effect of over 55% in size
#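 In this reporter screen, reduction of luminescence relative to DMSO vehicle indicated activity. Compounds and 5-fluorouridine were added together to 2,000 cells per well, incubated for 16 hr at 37 °C, then developed with ONE-Glo.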
# * hit, by the source's call; ? = inconclusive; . = no result given; [ ] = dose if it differs, or a comment. Shown are actives, neighbours in structure and some others; about 9.2% of the full set was active somewhere. Calls come from the whole dose curve; as a rule, active = well fitted curve in the direction sought with a large enough effect; inconclusive = small, poorly fitted or top-dose-only effect, or another doubt; inactive = no such curve, though single readings can be large; an effect the other way counts as inactive or inconclusive. Potency is the fitted concentration of half-maximal effect.
SMILES,ELG1 genotoxic,SMN2 splice enh,NPC1 prom act,Rab9 prom act,FLuc modulator,ELG1 DNA repair
COc1cc(/C=C(\C#N)c2nc3ccccc3[nH]2)cc(OC)c1O,4%,8%,1%,19%,12µM*,-30%
CCOC(=O)C1=C(Cc2ccc(C)cc2)C(=O)c2ccccc2C1=O,4%,-98%,-5%,-12%,13µM*,?
CC(=O)CCc1c(C)nc2ccc(C)cc2c1Cl,-5%,-3%,-3%,13%,-13%,7%
O=c1[nH]c2ccccc2c2nc3ccccn3c12,?,14%,?,?,17µM*,?
CCCCn1c(CCNC(=O)c2cccs2)nc2ccccc21,-4%,9%,3.5µM*,29%,4%[2.3 µM],-28%
Cc1cc(C(=O)NCCCn2ccnc2)sc1-c1ccccc1,-7%,-8%,1%,-7%,?,-1%
O=S(=O)(/C(=C/c1ccc(C(F)(F)F)cc1)c1nc2ccccc2[nH]1)c1ccccc1,-12%,-111%,-34%,-43%,4%,16µM*
COc1ccc(NC(=S)NC(=O)c2ccc(Br)o2)cc1,?,8.9µM*,?,3.2µM*,9.5µM*,?
N#CCCN(C(=O)COC(=O)CNC(=O)c1ccc(-c2ccccc2)cc1)c1ccc(F)cc1,2%,.,-7%,3%,24µM*,13%
CCCc1cc(C(=O)Nc2cccc(Cl)c2)no1,15µM*,16%,0%,-3%,1.9µM*,?
Cc1ccc(NC(=O)CSc2nc3ccc(NC(=O)CCc4ccccc4)cc3s2)cc1,.,.,.,.,-1%,.
Cc1ccc(N(CC(=O)Nc2ccc(-c3nc4ccc(C)cc4s3)cc2)S(C)(=O)=O)cc1,?,37%,?,?,7.6µM*,?
O=[N+]([O-])c1ccc(P(=O)(Cc2ccccc2)c2ccccc2O)cc1 (centres undefined),-5%,.,1%,-4%,-7%,-28%
COc1cc(/C=N/NC(=O)c2csc3c2CCCC3)cc(OC)c1O,-1%,8%,7%,0%,-19%,-1%
Cc1cccc(OCC(=O)OCC(=O)Nc2sccc2C(N)=O)c1,0%,.,.,.,.,5%
CC(=O)N1CCCc2cc(S(=O)(=O)N(C)CC(=O)Nc3ccc(C)cc3C)ccc21,.,.,.,.,-2%,.
COc1ccc(S(=O)(=O)N2CCOCC2)cc1NC(=O)Cc1c(Cl)cccc1Cl,3%,8%,-1%,-5%,3%,6%
O=C1ON=C(c2ccccc2)/C1=C/c1ccco1,5%,12%,0%,2%,?,?
COc1ccc(C(=O)COC(=O)c2nn(C)cc2Cl)cc1,?,.,24%,22%,17µM*,?
COc1c(C)cc(S(=O)(=O)NCc2ccccn2)c(C)c1C,0%,.,-5%,-4%,-2%,?
C/C(=N\NC(=O)c1c(Cl)cnn1C)c1cccc(NC(=O)C(C)C)c1,-3%,-10%,-3%,-7%,?,?
CCN(CC)CCCNC(=O)c1cc(-c2ccc(Cl)cc2)on1,2%,-10%,15%,6%,2%,-8%
Nc1cc(=O)[nH]c(SCC(=O)N2N=C(c3ccc4ccccc4c3)CC2c2ccccc2)n1 (centres undefined),-10%,.,2%,0%,3%,-15%
CC1(C)CC(=O)c2c(oc3c(Cl)cc(NS(=O)(=O)c4ccc(Br)cc4)cc23)C1,.,-8%,.,.,-7%,.
Cc1ccc(OC(=O)c2cc(-c3ccc4c(c3)OCCO4)on2)c(C)c1,.,.,.,.,1.5µM*,.
SMILES,ELG1 genotoxic,SMN2 splice enh,NPC1 prom act,Rab9 prom act,FLuc modulator,ELG1 DNA repair
COc1cccc(CNC(=O)CCn2ccc3cc(S(=O)(=O)N4CCCC4)ccc32)c1,-2%,.,-5%,-2%,-1%,4%
Cc1cccc(NC(=O)CN2C(=O)CC(c3ccccc3)Sc3ccccc32)c1 (centres undefined),.,-1%,.,.,-6%,.
CC(C)(C)OC(=O)N[C@@H](CC(=O)OCc1ccccc1)C(=O)O,2%,-38%,-1%,-8%,3%,-4%
COc1cc(NC(=O)CN2CCN(Cc3ccc4c(c3)OCO4)CC2)cc(OC)c1,-2%,-46%,-2%,1%,-1%,23µM*
CC(=O)Nc1nc(=O)c2ccccc2s1,0%,18%,1%,3%,-1%,?
CCC(C)c1ccccc1NC(=O)C(C)N(C)Cc1cccc(OC)c1 (centres undefined),-11%,-22%,-2%,-2%,1%,?
CC(C)n1c(-c2cccnc2)nc2cnccc21,-9%,-8%,1%,-2%,3%,13µM*
CCCCN(Cc1ccccc1)C(=O)CCN1C(=O)C2C3C=CC(C3)C2C1=O (centres undefined),-4%,-26%,-7%,11%,3%,-5%
c1ccc(-c2cccc(N3CCC4(CCNCC4)CC3)c2)cc1,.,-28%,.,.,.,.
Cc1ccnc(NC(=O)Nc2ccc3c(c2)OCO3)c1,?,6.3µM*,0.63µM*,0.5µM*,1.9µM*,?
COc1ccc(-n2cnc3c(cnn3CCC#N)c2=N)cc1,18%,-8%,16%,10%,-17%,44%
O=c1oc2cc(O)ccc2cc1-c1ccccc1,?,.,?,4%,24µM*,?
CCOC(=O)c1c(C)oc2nc(C)nc(Nc3cc(C)ccc3OC)c12,.,.,.,.,0%,.
CCOc1ccccc1N=NC1C(=O)N(C(N)=S)N=C1C (centres undefined),-16%,.,16%,-1%,-1%,9%
Cc1ccc(-c2nc3cccnc3s2)cc1NS(=O)(=O)c1cccs1,10%,.,10%,15%,27µM*,19%
Cc1cc(C(=O)NCC(=O)OCC(=O)NCCc2ccccc2)ccc1[N+](=O)[O-],0%,-10%,0%,-1%,-2%,-7%
COc1ccc2c(c1)c(CC(=O)Nc1ccc(C(C)=O)cc1)c(C)n2C(=O)c1ccc(Cl)cc1,0%,21%,-3%,0%,-18%,12µM*
O=C(Nc1ccc2c(c1)OCCO2)c1cnc2n(c1=O)CCS2,9.2µM*,20µM*,2.5µM*,2µM*,9.5µM*,?
CCOc1ccc(NC(=O)CN(C)C(=O)c2ccc3nc(CC)c(CC)nc3c2)cc1OCC,2%,.,-1%,3%,2%,-28%
NC(=O)COc1ccc2oc(-c3ccccc3)cc(=O)c2c1,?,-18%,?,?,12µM*,?
CCOc1ccc(NC(=O)c2ccccc2CO)cc1,?,12%,?,?,17µM*,?
CCOC(=O)c1nnn(CC(=O)N2N=C(c3ccccc3)CC2c2ccccc2)c1C(=O)OCC (centres undefined),1%,-21%,-1%,-4%,2%,8%
Brc1ccccc1-n1nnc(-c2ccnc3ccccc23)n1,0%,.,2%,19%,17µM*,-13%

# Bioassay records as filed in PubChem BioAssay.
